Measured values as given in PubChem BioAssay (Tox21).
“And” between values parts separate entries of the source, which are not always exact repeats. Equal entries are not always repeated. Records with an inconclusive call do not appear. Entries that show only a call come without a potency. Some structures have more than one record in an assay (separate samples or runs), and their calls can disagree. The source made the active and inactive calls. Unless noted, calls come from the whole dose curve; as a rule, active = well fitted curve in the direction sought with a large enough effect in the repeat runs; inconclusive = weak or mixed curves; inactive = no such curve, though single readings can be large; an effect the other way counts as inactive or inconclusive.

Experiments:
[1] = qHTS assay to identify small molecule antagonists of the glucocorticoid receptor (GR) signaling pathway - cell viability counter screen (AID 720693); note: nearly all actives have a fitted effect of over 55% in size
[2] = qHTS assay for identifying genotoxic compounds that show differential cytotoxicity against isogenic chicken DT40 cell lines with known DNA damage response pathways - wild type cell line (AID 743012); note: nearly all actives have a fitted effect of over 60% in size; note: potency is the fitted concentration of half-maximal effect
Outline: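 Wild-type DT40 cells (300/well) exposed to compounds for 40 hours at 37 C/5% CO2. Viability read by CellTiter-Glo luminescence after 30 min at room temperature.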

[3] = qHTS assay for identifying genotoxic compounds that show differential cytotoxicity against isogenic chicken DT40 cell lines with known DNA damage response pathways - Rev3 mutant cell line (AID 743014); note: nearly all actives have a fitted effect of over 55% in size; note: potency is the fitted concentration of half-maximal effect
[4] = qHTS assay for identifying genotoxic compounds that show differential cytotoxicity against isogenic chicken DT40 cell lines with known DNA damage response pathways - Rad54/Ku70 mutant cell line (AID 743015); note: nearly all actives have a fitted effect of over 60% in size; note: potency is the fitted concentration of half-maximal effect
[5] = qHTS assay to identify small molecule antagonists of the androgen receptor (AR) signaling pathway - cell viability counter screen (AID 743033; note: nearly all actives have a fitted effect of over 45% in size; note: potency is the fitted concentration of half-maximal effect)
[6] = qHTS assay to identify small molecule antagonists of the androgen receptor (AR) signaling pathway using the MDA cell line - cell viability counter screen (AID 743041; note: nearly all actives have a fitted effect of over 45% in size)
Outline: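 Cells were plated at 3,000 per well and left 5 h. Compounds in DMSO were then pinned in, followed by R1881. After 16 h at 37C, CellTiter-Fluor fluorescence gave viability.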

[7] = molecular target: Androgen receptor (Homo sapiens) (UniProt P10275); assay: qHTS assay to identify small molecule antagonists of the androgen receptor (AR) signaling pathway (AID 743035; active = well fitted inhibition curve with a large enough effect in the signal ratio in the repeat runs, not every such curve was filed as active; the % refers to the signal ratio)
Sequence of Androgen receptor (Homo sapiens) (P10275 whole entry, looked up): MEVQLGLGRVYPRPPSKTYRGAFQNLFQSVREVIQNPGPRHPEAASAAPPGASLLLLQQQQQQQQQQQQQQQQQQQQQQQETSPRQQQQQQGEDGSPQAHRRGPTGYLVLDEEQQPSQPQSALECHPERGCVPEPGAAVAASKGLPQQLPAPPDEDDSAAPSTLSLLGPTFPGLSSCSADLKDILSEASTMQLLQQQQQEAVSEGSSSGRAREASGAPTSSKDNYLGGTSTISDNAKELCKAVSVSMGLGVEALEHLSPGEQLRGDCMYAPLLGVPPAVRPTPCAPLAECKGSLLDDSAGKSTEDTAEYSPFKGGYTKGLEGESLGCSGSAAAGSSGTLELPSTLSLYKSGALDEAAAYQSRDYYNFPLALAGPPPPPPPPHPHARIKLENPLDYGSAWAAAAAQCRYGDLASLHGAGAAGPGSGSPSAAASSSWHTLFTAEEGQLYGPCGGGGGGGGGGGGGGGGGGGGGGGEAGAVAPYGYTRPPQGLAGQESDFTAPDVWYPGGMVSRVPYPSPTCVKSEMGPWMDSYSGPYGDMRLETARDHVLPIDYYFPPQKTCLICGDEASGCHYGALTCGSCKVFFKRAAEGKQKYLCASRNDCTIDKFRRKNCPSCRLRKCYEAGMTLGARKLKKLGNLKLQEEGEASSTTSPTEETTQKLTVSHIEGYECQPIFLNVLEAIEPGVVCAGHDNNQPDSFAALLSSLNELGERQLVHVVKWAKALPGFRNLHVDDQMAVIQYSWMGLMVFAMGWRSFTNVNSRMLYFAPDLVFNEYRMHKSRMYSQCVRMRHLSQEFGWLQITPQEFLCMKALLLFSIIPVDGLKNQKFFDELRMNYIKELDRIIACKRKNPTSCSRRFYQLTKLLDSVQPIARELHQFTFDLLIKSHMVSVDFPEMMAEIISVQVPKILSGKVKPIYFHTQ
Outline: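 HEK293 cells stably carrying UAS-beta-lactamase reporter, 2,000/well, given compounds plus R1881 agonist and incubated 16 h at 37C. LiveBLAzer B/G FRET substrate then added for 2 h at room temperature before fluorescence reading.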

[8] = molecular target: Androgen receptor (Homo sapiens) (UniProt P10275); assay: qHTS assay to identify small molecule agonists of the androgen receptor (AR) signaling pathway (AID 743036; active = well fitted activation curve with a large enough effect in the signal ratio in the repeat runs, with a control signal flat, not every such curve was filed as active; the % refers to the signal ratio)
Outline: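 HEK293 cells stably carrying a UAS-driven beta-lactamase reporter (GeneBLAzer AR-UAS-bla-GripTite) were plated at 2,000 cells/well, rested 4 h at 37C, then exposed to compounds in DMSO for 16 h. LiveBLAzer B/G FRET substrate was added for 2 h at room temperature; fluorescence read.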

[9] = molecular target: Androgen receptor (Homo sapiens) (UniProt P10275); assay: qHTS assay to identify small molecule agonists of the androgen receptor (AR) signaling pathway using the MDA cell line (AID 743040; note: nearly all actives have a fitted effect of over 20% in size)
Outline: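 Cells plated, 5 h at 37C/0% CO2; compound or DMSO pinned; 16 h at 37C; ONE-Glo added; luminescence measured after 30 min at room temperature. Reporter line: MDA-kb2 with MMTV-luciferase responsive to AR and GR.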

[10] = molecular target: Androgen receptor (Homo sapiens) (UniProt P10275); assay: qHTS assay to identify small molecule antagonists of the androgen receptor (AR) signaling pathway using the MDA cell line (AID 743042; note: nearly all actives have a fitted effect of over 55% in size)
Outline: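 Antagonist mode: compounds plus R1881 agonist added to MDA-kb2 AR-luc cells, incubated 16 h at 37C. Luciferase reporter luminescence quantified, with multiplexed CellTiter-Fluor readout for cell viability.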

Structure (SMILES)	Potency [1]	Potency [2]	Potency [3]	Potency [4]	Potency [5]	Potency [6]	Potency [7]	outcome [8]	Potency [9]	outcome [10]
CCOC(=O)/C=C(C)/C=C/C[C@@H](C)CCCC(C)C	inactive	30.6 µM (active)	54.5 µM (active)	inactive and 43.3 µM (active)	inactive	inactive				
CCSC(=O)N(CC)C1CCCCC1	inactive	inactive	inactive	inactive	inactive	inactive				
O=NN1CCN(N=O)CC1	inactive	inactive	inactive	inactive	inactive	inactive				
CCOP(=S)(OCC)Oc1cc(-c2ccccc2)on1	inactive	68.6 µM (active)	61.1 µM (active)	68.6 µM (active)	inactive	inactive				
COc1cc(OC)nc(NC(=O)NS(=O)(=O)c2ncccc2OCC(F)(F)F)n1	inactive	inactive	inactive	inactive	inactive	inactive				
CCOP(=S)(Oc1cnc(C(C)(C)C)nc1)OC(C)C (stereo not drawn)	inactive	54.5 µM (active)	27.3 µM (active)	48.6 µM (active)	inactive	inactive				
CNNC	inactive	inactive	inactive	inactive	inactive	inactive				
C[N+](=O)[O-]	inactive	inactive	inactive	inactive	inactive	inactive				
CC1CCC(=O)O1 (stereo not drawn)	inactive	inactive	inactive	inactive	inactive	inactive				
CC(C)NCC(O)c1ccc(N)c(C#N)c1 (stereo not drawn)	inactive	inactive	inactive	inactive	inactive	inactive				
CC(=O)C(Cl)Cl	inactive	inactive	inactive	inactive	inactive	inactive				
COC(=O)COc1ccc(Cl)cc1Cl	inactive	inactive	inactive	inactive	inactive	inactive				
CC(=O)CC(c1ccc(Cl)cc1)c1c(O)c2ccccc2oc1=O (stereo not drawn)	inactive	inactive	inactive	inactive	inactive	inactive				
ClC(Cl)C(Cl)Cl	inactive	inactive	inactive	inactive	inactive	inactive				
CC(C)CP(=S)(S)CC(C)C	inactive	13.7 µM (active)	13.7 µM (active)	8.63 µM (active)	17.4 µM (active)	inactive				
COc1ccc(C(=O)N2CCCC2=O)cc1	inactive	inactive	inactive	inactive	0.0085 µM (active)	inactive				
[As]#[In]	inactive	inactive	inactive	inactive	inactive	inactive				
C=C(C)[C@@H]1CC=C(C=O)CC1	inactive	54.5 µM (active)	61.1 µM (active)	54.5 µM (active)	inactive	inactive				
O=C(Nc1ccccc1)N(Cc1ccc(Cl)cc1)C1CCCC1	inactive	3.86 µM (active)	0.611 µM (active)	1.54 µM (active)	inactive	inactive				
O=P(O)(Oc1ccccc1)Oc1ccccc1	inactive	inactive	inactive	inactive	inactive	inactive				
CCOC(=O)CP(=O)(OCC)OCC	inactive	inactive	inactive	inactive	inactive	inactive				

Structure (SMILES)	Potency [1]	Potency [2]	Potency [3]	Potency [4]	Potency [5]	Potency [6]	Potency [7]	outcome [8]	Potency [9]	outcome [10]
CC(C)[N+](=O)[O-]	inactive	inactive	inactive	inactive	inactive	inactive				
CCCCOC(=O)[C@@H](C)Oc1ccc(Oc2ccc(C#N)cc2F)cc1	inactive	34.2 µM (active)	30.5 µM (active)	43 µM (active)	inactive	inactive				
CCN(CC)CCOC(=O)C(C)(c1ccccc1)c1ccccc1	inactive	8.41 µM (active)	11.9 µM (active)	23.7 µM (active)	inactive	inactive				
Oc1c(Cl)cccc1Cl	inactive	inactive	inactive	inactive	inactive	inactive				
O=C1CN=C(c2ccccc2)c2cc([N+](=O)[O-])ccc2N1	inactive	inactive	inactive	inactive	inactive	inactive				
O=C1OC(c2ccc(O)c(S(=O)(=O)O)c2)(c2ccc(O)c(S(=O)(=O)O)c2)c2c(Br)c(Br)c(Br)c(Br)c21	inactive	inactive	inactive	inactive	inactive	inactive				
CC(C)(C)C(=O)C(Oc1ccc(Cl)cc1)n1cncn1 (stereo not drawn)	inactive	61.1 µM (active)	30.6 µM (active)	30.6 µM (active)	inactive	inactive				
CCS(=O)(=O)CCSP(=O)(OC)OC	inactive	61.1 µM (active)	38.6 µM (active)	48.6 µM (active)	inactive	inactive				
CCN(CC)c1nc(C)cc(OP(=S)(OC)OC)n1	inactive	48.6 µM (active)	48.6 µM (active)	48.6 µM (active)	inactive	inactive				
CC1CN1P(=O)(N1CC1C)N1CC1C (stereo not drawn)	inactive	inactive	inactive	inactive	inactive	inactive				
O=[N+]([O-])c1ccc(CBr)cc1	inactive	inactive	inactive	inactive	inactive	inactive				
O=[N+]([O-])c1cc(Cl)c(Cl)c(Cl)c1	inactive	inactive	inactive	inactive	inactive	inactive				
C[N+](C)=CCl	inactive	inactive	inactive	inactive	inactive	inactive				
CCCCN(CCCCO)N=O	inactive	inactive	inactive	inactive	inactive	inactive				
COP(N)(=S)Oc1ccccc1C(=O)OC(C)C (stereo not drawn)	inactive	inactive	inactive	inactive		inactive	inactive	inactive	inactive	inactive
CC(CC(C#N)(c1ccccc1)c1ccccc1)N(C)C (stereo not drawn)	inactive	30.5 µM (active)	54.2 µM (active)	48.3 µM (active)		inactive				
O=C1OC(=O)C2C1C1(Cl)C(Cl)=C(Cl)C2(Cl)C1(Cl)Cl (stereo not drawn)	inactive	inactive	inactive	inactive		inactive				
O=c1oc2ccccc2c(O)c1C1CCCc2ccccc21 (stereo not drawn)	inactive	inactive	inactive	inactive		inactive				
CCC(Cl)[N+](=O)[O-] (stereo not drawn)	inactive	inactive	inactive	inactive		inactive				
N#CCBr	inactive	inactive	inactive	inactive		inactive				
CC(C)COP(=O)(OCC(C)C)OCC(C)C	inactive	inactive	inactive	inactive	inactive	inactive				

Structure (SMILES)	Potency [1]	Potency [2]	Potency [3]	Potency [4]	Potency [5]	Potency [6]	Potency [7]	outcome [8]	Potency [9]	outcome [10]
COC(=O)c1ccccc1S(=O)(=O)NC(=O)Nc1nc(C)cc(C)n1	inactive	inactive	inactive	inactive		inactive				
ClCCOCOCCCl	inactive	inactive	inactive	inactive	inactive	inactive				
CCN(CC)C(=O)[C@@H]1C=C2c3cccc4[nH]cc(c34)C[C@H]2N(C)C1	inactive	8.98 µM (active) and 10.6 µM (active)	101 µM (active) and 23.7 µM (active)	31.9 µM (active) and 11.9 µM (active)	inactive	inactive				
CN(C)CCc1ccc(O)cc1	inactive	inactive	inactive	inactive		inactive				
c1cc2c(c(N3CCNCC3)c1)OCCO2	inactive	inactive	inactive	inactive		inactive	inactive	inactive	inactive	inactive
O=C(NCO)NCO	inactive	inactive	inactive	inactive	inactive	inactive				
NC(=O)c1cc([N+](=O)[O-])cc([N+](=O)[O-])c1	inactive	inactive	inactive	inactive		inactive				
NC(=O)O	inactive	inactive	inactive	inactive		inactive				
CCOP(=O)(N=C1SCCS1)OCC	inactive	inactive	inactive	inactive		inactive				
CNC(=O)Oc1cccc(C(C)C)c1	inactive	inactive	inactive	inactive		inactive				
CC1(C)COP(Oc2ccccc2)OC1	inactive	inactive	inactive	inactive		inactive	inactive	inactive	inactive	inactive
C=CC1CC=CCC1 (stereo not drawn)	inactive	inactive	inactive	inactive	inactive	inactive				
C[C@@H]1CN(C2CCC(C#N)(c3ccc(F)cc3)CC2)CC[C@]1(C(=O)O)c1ccccc1 (stereo partly drawn)	inactive	inactive	inactive	inactive	inactive	inactive				
C(CCOCC1CO1)COCC1CO1 (stereo not drawn)	inactive	12 µM (active)	1.07 µM (active)	15.1 µM (active)	inactive	inactive				
Cc1ncsc1CCCl	inactive	inactive	inactive	inactive		inactive				
N#Cc1ccncc1	inactive	inactive	inactive	inactive		inactive				
CC(=O)CCc1ccc2c(c1)OCO2	inactive	inactive	inactive	inactive		inactive				
CCC#N	inactive	inactive	inactive	inactive		inactive				
OCCSCSCCO	inactive	inactive	inactive	inactive		inactive				
CNCC(=O)c1ccc(O)c(O)c1	inactive	inactive	inactive	inactive		inactive				
CCN(CC)C(C)C(=O)c1ccccc1 (stereo not drawn)	inactive	inactive	inactive	inactive		inactive	inactive	inactive	inactive	inactive
